Test [1] concerns the target 5'-AMP-activated protein kinase catalytic subunit alpha-2 (Homo sapiens) (UniProt P54646). As to conditions: at 1 µM.
Test [2] has as its target T1, NUAK family SNF1-like kinase 1 (Homo sapiens) (UniProt O60285).
T1 sequence (whole entry): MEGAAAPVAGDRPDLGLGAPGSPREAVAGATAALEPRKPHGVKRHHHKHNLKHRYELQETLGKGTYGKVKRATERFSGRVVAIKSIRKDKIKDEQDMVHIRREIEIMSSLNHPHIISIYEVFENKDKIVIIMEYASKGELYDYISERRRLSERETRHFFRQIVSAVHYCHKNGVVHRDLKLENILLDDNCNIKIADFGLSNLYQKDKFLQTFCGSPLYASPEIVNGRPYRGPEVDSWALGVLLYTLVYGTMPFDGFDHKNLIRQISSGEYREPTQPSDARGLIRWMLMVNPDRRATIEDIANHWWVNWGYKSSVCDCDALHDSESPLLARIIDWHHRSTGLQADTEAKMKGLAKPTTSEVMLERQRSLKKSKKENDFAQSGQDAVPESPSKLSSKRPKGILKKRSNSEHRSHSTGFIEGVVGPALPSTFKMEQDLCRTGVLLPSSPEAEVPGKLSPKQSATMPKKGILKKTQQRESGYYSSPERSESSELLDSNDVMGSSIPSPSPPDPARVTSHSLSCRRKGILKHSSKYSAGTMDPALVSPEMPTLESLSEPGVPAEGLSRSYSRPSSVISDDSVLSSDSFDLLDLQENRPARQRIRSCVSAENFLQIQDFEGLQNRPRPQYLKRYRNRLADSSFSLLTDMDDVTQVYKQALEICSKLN
As to conditions: at 0.1 µM.

Test [3] concerns the target T1, NUAK family SNF1-like kinase 1 (Homo sapiens). The settings on record: at 1 µM.
The target of test [4] is T2, Serine/threonine-protein kinase BRSK1 (Homo sapiens) (UniProt Q8TDC3).
T2 sequence (whole entry): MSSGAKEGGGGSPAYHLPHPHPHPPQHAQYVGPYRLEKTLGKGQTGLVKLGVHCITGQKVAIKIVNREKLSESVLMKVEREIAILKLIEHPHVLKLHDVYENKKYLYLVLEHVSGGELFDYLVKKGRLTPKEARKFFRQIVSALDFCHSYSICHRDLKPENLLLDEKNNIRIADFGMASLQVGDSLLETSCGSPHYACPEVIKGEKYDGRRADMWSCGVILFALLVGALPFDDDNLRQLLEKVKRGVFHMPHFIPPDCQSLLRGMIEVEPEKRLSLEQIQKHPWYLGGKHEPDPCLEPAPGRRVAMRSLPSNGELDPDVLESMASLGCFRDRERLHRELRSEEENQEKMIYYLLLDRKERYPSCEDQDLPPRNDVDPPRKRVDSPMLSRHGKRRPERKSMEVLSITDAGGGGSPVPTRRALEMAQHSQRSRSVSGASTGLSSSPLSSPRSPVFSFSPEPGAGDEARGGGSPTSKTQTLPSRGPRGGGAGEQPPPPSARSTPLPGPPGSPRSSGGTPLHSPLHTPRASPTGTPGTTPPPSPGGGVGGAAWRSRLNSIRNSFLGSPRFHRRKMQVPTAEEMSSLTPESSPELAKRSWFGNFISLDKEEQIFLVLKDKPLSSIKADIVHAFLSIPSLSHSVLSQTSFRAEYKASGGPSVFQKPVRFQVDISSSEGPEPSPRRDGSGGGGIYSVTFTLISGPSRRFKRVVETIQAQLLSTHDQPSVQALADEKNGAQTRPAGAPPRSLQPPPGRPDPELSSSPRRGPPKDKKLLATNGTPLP
As to conditions: at 0.1 µM.

The target in test [5] is T2, Serine/threonine-protein kinase BRSK1 (Homo sapiens). As to conditions: at 1 µM.
The target of test [6] is T3, Serine/threonine-protein kinase BRSK2 (Homo sapiens) (UniProt Q8IWQ3).
T3 sequence (whole entry): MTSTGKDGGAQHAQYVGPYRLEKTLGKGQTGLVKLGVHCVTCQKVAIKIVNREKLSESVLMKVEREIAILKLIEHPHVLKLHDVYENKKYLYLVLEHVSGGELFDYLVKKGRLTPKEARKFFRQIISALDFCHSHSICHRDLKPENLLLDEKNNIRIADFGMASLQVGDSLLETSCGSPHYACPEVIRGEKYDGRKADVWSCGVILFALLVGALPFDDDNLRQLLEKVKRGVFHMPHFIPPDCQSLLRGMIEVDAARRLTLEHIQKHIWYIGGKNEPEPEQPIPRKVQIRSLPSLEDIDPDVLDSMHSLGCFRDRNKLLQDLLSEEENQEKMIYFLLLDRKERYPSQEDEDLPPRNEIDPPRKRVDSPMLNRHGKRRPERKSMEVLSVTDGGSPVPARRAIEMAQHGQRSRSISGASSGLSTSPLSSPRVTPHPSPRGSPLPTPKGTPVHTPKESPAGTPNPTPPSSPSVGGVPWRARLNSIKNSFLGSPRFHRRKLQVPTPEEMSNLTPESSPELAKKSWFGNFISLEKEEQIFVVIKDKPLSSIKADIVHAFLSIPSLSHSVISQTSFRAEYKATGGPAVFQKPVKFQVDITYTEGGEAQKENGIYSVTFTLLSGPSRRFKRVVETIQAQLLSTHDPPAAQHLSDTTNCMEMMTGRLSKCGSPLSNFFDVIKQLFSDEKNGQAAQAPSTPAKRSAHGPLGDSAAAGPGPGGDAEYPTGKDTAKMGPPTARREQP
The settings on record: at 0.1 µM.

Test [7] has as its target T3, Serine/threonine-protein kinase BRSK2 (Homo sapiens). The settings on record: at 1 µM.
The target of test [8] is Calcium/calmodulin-dependent protein kinase type 1D (Homo sapiens) (UniProt Q8IU85). The settings on record: at 0.1 µM.
Test [9] has the same target. As to conditions: at 1 µM.
The target in test [10] is Calcium/calmodulin-dependent protein kinase type II subunit alpha (Homo sapiens) (UniProt Q9UQM7). The settings on record: at 0.1 µM.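 Note: reported values are averages (mean inhibition of CAMK2A).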

“And” between values parts separate entries of the source, which are not always exact repeats. Equal entries are not always repeated.

Chain of Calcium/calmodulin-dependent protein kinase type II subunit alpha (Homo sapiens) (Q9UQM7 whole entry): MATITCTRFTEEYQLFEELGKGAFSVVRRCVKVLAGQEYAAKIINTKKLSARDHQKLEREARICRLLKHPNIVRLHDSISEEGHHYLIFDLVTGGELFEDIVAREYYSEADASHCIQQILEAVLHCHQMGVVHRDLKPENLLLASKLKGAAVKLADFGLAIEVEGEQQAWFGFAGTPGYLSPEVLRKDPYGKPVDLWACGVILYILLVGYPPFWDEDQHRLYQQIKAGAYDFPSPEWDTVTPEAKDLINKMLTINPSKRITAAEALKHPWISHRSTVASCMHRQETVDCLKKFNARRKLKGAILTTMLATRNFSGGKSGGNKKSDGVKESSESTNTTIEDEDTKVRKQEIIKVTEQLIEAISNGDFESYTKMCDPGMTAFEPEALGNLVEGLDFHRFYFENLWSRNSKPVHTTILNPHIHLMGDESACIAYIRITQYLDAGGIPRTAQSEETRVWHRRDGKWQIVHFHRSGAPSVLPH
Chain of Calcium/calmodulin-dependent protein kinase type 1D (Homo sapiens) (Q8IU85 whole entry, looked up): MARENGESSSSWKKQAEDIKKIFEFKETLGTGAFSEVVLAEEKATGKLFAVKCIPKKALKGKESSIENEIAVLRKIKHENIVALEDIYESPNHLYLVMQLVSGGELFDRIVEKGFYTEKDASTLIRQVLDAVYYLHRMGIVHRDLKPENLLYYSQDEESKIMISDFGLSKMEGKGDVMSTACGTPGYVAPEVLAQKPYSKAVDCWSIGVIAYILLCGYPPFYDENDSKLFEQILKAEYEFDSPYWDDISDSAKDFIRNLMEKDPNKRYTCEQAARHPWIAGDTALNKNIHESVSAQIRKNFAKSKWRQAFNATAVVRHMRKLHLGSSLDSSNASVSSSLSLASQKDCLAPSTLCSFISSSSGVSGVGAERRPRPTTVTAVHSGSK
Chain of 5'-AMP-activated protein kinase catalytic subunit alpha-2 (Homo sapiens) (P54646 whole entry, looked up): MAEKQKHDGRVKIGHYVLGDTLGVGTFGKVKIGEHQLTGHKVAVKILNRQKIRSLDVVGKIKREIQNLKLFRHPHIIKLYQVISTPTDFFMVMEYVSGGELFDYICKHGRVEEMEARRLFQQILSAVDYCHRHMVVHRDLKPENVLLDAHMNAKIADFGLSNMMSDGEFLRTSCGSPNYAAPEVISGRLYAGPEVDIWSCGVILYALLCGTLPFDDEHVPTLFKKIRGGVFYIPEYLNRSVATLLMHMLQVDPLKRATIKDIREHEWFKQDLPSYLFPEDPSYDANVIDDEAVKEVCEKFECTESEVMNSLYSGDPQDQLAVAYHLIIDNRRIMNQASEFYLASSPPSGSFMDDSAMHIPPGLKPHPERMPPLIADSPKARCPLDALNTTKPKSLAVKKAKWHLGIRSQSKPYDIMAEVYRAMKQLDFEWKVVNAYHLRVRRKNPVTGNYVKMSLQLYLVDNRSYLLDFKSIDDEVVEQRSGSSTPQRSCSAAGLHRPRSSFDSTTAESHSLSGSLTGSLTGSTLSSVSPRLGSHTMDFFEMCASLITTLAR

Regarding `N#Cc1ccc2c(-c3ccnc(NC4CC4)n3)c(-c3ccc(F)cc3)nn2c1`, the inhibition in [1] was 1.42%; in test [2], -1.39%; in [3] it was -2.95%; in test [4], -0.28%; in [5], -0.2%; in [6], -0.61%. The inhibition is 1.09% in test [7], -0.16% in test [8], 0.14% in test [9] and -0.56% in test [10].
For the molecule `CCCNc1cccc(-n2ncc3c(N/N=C/c4ccncc4)ncnc32)c1`, the inhibition in [1] stood at 2.07%; in test [2], 5.36%; in [3] it was 36.3%; in test [4], 2.58%; in test [5], 24.7%; in test [6], 4.13%. The inhibition in test [7] was 29%; in test [8], 0.76%; in test [9] it was 1.66%; in [10], 1.4%.
Take `CS(=O)(=O)CCNCc1ccc(-c2ccc3ncnc(Nc4ccc(OCc5ccccc5)cc4)c3c2)o1`: the inhibition in test [1] was 4.61%; in test [2], -0.27%; in test [3], 1.06%; in test [4] it was 1.11%; in test [5], 1.23%; in [6], 2.82%. The inhibition in test [7] was 4.33%; in [8] it was 0.33%; in [9], 1.27%; in [10], 2.27%.
For `Cc1ccc(-c2cc3c(NC(=O)C4CC4)ncnc3o2)cc1`, the inhibition in test [1] was 5.09%; in test [2], 2.09%; in test [3], 6.68%; in test [4], 2.59%; in [5] it was 4.69%; in [6], 2.82%. Further, the inhibition in test [7] stood at 4.69%; in test [8], 0.92%; in test [9], 1.61%; in test [10], 4.04%.
For `CN1CCC(n2cnc(-c3ccc(F)cc3)c2-c2ccnc(NCCO)n2)CC1`, the inhibition in test [1] worked out at 3.88%; in [2], 1.51%; in test [3], 0.83%; in test [4], 1.04%; in [5], 3.71%; in test [6] it was 2.24%. Besides, the inhibition in [7] was 6.29%; in test [8], -1.1%; in test [9], -1.38%; in test [10], 8.05%.
Regarding `COc1cc(N2CCN(C(C)C)CC2)ccc1Nc1nc(Nc2cccc(F)c2C(=O)O)c2cc[nH]c2n1`, the inhibition in test [1] was 2.95%; in test [2], 5.3%; in test [3] it was 5.91%; in [4], -0.39%; in [5] it was 0.33%; in [6], 1.72%. For the same molecule, the inhibition in test [7] is 3.39%; in test [8] it was -0.23%; in test [9], 4.47%; in test [10], 3.99%.
Turning to `CCS(=O)(=O)c1ccc(OC)c(Nc2ncc(-c3cccc(F)c3)o2)c1`, the inhibition in test [1] was 5.58%; in test [2], 0.71%; in [3] it was 12.5%; in test [4], 1.15%; in test [5], -0.68%; in [6], 1.63%. Moreover, the inhibition in test [7] is 3.22%; in test [8], 0.89%; in test [9] it was 2.56%; in test [10] it was 2.75%.
Consider `CCN1CCC(C(=O)Nc2n[nH]c3nnc(-c4cccc(F)c4F)cc23)CC1`, for which the inhibition in [1] is 3.06%; in [2], 3.72%; in test [3] it was 5.44%; in test [4], -0.16%; in test [5], 1.41%; in [6] it was 1.7%. The inhibition was 3.77% in [7], 0.68% in test [8], 0.83% in test [9] and -1.94% in test [10].
On to `NS(=O)(=O)c1cccc(N/C=C2\C(=O)Nc3ccccc32)c1`, for which the inhibition in [1] stood at 11.2%; in test [2] it was 5.37%; in test [3] it was 35.8%; in test [4] it was 4.66%; in [5] it was 17.9%; in test [6], 5.23%. Moreover, the inhibition in [7] was 26%; in [8], 0.94%; in test [9] it was 3.7%; in [10] it was 3.94%.
Take `N#Cc1cccc(Nc2ncc(-c3ccccc3)o2)c1`: the inhibition was 1.61% in test [1]; 0.75% in test [2]; 7.37% in test [3]; -1.88% in test [4]; 1.82% in [5]; 0.65% in test [6]. The inhibition in test [7] is 5%; in [8], -1.6%; in test [9], -1.52%; in test [10] it was 1.87%.
`COC(=O)Nc1nc2ccc(Oc3ccc(NC(=O)Nc4cc(C(F)(F)F)ccc4F)cc3)cc2s1`: the inhibition in [1] is 1.67%; in test [2] it was -0.54%; in test [3], -3.55%; in test [4] it was -0.58%; in test [5], 0.34%; in test [6], -0.27%. For the same molecule, the inhibition was 0.24% in [7], 0.5% in test [8], 2.93% in [9] and -0.9% in [10].
Turning to `NC(=O)c1ccc2c(-c3ccnc(NCCCO)n3)c(-c3ccc(F)cc3)nn2c1`, the inhibition was determined as 4.65% in test [1]; 2.9% in test [2]; 4.34% in test [3]; 2.91% in test [4]; 4.68% in test [5]; 2.27% in [6]. Moreover, the inhibition in test [7] was 3.75%; in [8], -0.23%; in test [9], 1.6%; in test [10], 3.83%.
As for `NS(=O)(=O)c1ccc(N/N=C2\C(=O)Nc3ccc(C(=O)NCc4ccncc4)cc32)cc1`, the inhibition worked out at 34.9% in test [1]; 18.9% in test [2]; 59.5% in [3]; 6.67% in test [4]; 39.7% in test [5]; 17.2% in [6]. Besides, the inhibition in test [7] is 55.8%; in test [8], -0.48%; in test [9], -0.33%; in test [10], 2.84%.
`CN1CCN(Cc2ccc(-c3cc4ncnc(Nc5ccc(OCc6cccc(F)c6)c(Cl)c5)c4s3)o2)CC1`: the inhibition in test [1] is 4.56% and 5.82%; in test [2], 0.69% and 0.76%; in [3], 4.56% and 2.98%; in test [4], 0.8% and -0.05%; in [5], 2.8% and -0.24%; in test [6], 2.16% and 1.05%. In addition, the inhibition in test [7] was 4.75% and 4.26%; in test [8] it was 0.32% and 0.88%; in test [9], 2.5% and 0.41%; in test [10], 0.12% and 4.61%.
Consider `O=C(Nc1n[nH]c2nnc(-c3cccnc3)cc12)C1CC1`, for which the inhibition is 0.41% in test [1]; 1.34% in test [2]; 0.53% in test [3]; -0.56% in [4]; -3.34% in test [5]; 0.35% in test [6]. Besides, the inhibition was 1.6% in test [7], 0.85% in test [8], 0.89% in test [9] and -1.44% in test [10].
In the case of `Nc1nonc1-c1nc2cnccc2n1C1CC1`, the inhibition in [1] was 7.08% and 5.85%; in test [2] it was 5% and 1.55%; in [3], 13.1% and 10.2%; in test [4], 5.76% and 4.57%; in test [5] it was 21.7% and 18.1%; in test [6], 8.42% and 4.02%. The inhibition in [7] was 27.9% and 27.1%; in [8], 0.19% and 0.41%; in [9] it was 1.1% and 0.69%; in test [10], 4.16% and 0.57%.

In general, inhibition refers to the relative decrease from the control value, in per cent.

The values are drawn from ChEMBL document CHEMBL1961873, “Compounds: GSK PKIS; Assays: Nanosyn kinase panel” (2012).
